Peg3 prom inh-1 = Peg3 promoter-driven luciferase inhibitors, primary screen, cell-based, HeLa, luciferase luminescence; inhibition, % at 20 µM; 1.7% of 360,000 active; HeLa PEG-Prom luciferase reporter, overnight; AID 588405, 2011;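 active = inhibition of at least 50% at 20 µM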
TWEAK Fn14 block = inhibitors of TWEAK-Fn14 signaling, primary screen, luciferase reporter cells, uHTS; 2% of 360,000 active; TWEAK-stimulated Fn14 reporter cells, luciferase luminescence, 8 h; inhibition, % at 10 µM; in the data active = inhibition above about 50%
KKLEB cytotox = cytotoxicity in KKLEB CF airway cells, primary screen, cytotoxicity control for CF NF-kB inhibitor project, cell-based, uHTS, fluorescence assay plates; KKLEB CF airway cells viability, ATPlite luminescence, overnight; hits give low values; cells stimulated with P. aeruginosa culture filtrate; activity change (cytotoxicity), % at 5 µM; 0.36% of 360,000 active; AID 602141, 2011;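 active = corrected activity change at or below -50% at 5 µM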
TROY NFkB inh = inhibitors of TROY-driven NF-kB signaling, primary screen, Q293 LMP1-TROYcd cells, NF-kB luciferase, uHTS. Q293 LMP1-TROYcd NF-kB luciferase reporter, 4 h. 0.98% of 360,000 active. inhibition, % at 10 µM;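 active = compounds whose plate-normalised and pattern-corrected inhibition of the luciferase reporter signal at the single screening dose is 50% or more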
CF NFkB inh = inhibitors of PAF-induced NF-kB signaling, primary screen, cell-based, GFP fluorescence, uHTS | KKLEB NF-kB-GFP reporter, GFP fluorescence overnight | inhibition, % at 5 µM | 0.86% of 360,000 active | AID 588850, 2011;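 active = at least 50% inhibition at 5 µM, scaled per plate between neutral and stimulator controls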;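 also: PAF is a Pseudomonas aeruginosa culture filtrate used as stimulus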
HIF-2a inh = HIF-2a reporter inhibitors, primary screen, luminescence, 786-0 RCC cells; 0.72% of 360,000 active; 786-0 RCC cells HIF-2a reporter, luciferase luminescence, overnight; inhibition, % at 18.8 µM;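 active = inhibition of the luminescence signal of 40% or more relative to plate controls, in a single-dose primary screen at 18.75 µM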
Peg3 prom inh-2 = Peg3 promoter reporter inhibitors, retest, confirmation, cell-based, HeLa, luciferase reporter, single concentration; shares compounds with Peg3 prom inh-1; HeLa PEG-Prom luciferase reporter, luminescence, overnight; inhibition, % at 20 µM; 84% of 1,300 active; AID 602417, 2012;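 active = at 20 µM dose, 40% or more inhibition averaged across four replicates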
Hits are given with their value. Rows were chosen to be rich in hits. Some 3.9% of all compounds tested hit in one or more screens of this group.

For CN=Cc1nc(-c2ccccc2)oc1O the results were Peg3 prom inh-1 inactive, TWEAK Fn14 block inactive, KKLEB cytotox inactive, TROY NFkB inh inactive, CF NFkB inh inactive and HIF-2a inh inactive.
`Cc1cccc(NC2=NC(=S)N(CC#N)C23CCCCC3)c1` gave Peg3 prom inh-1 inactive, TWEAK Fn14 block inactive, KKLEB cytotox inactive, TROY NFkB inh inactive, CF NFkB inh inactive and HIF-2a inh inactive.
O=Cc1cc2c(cc1[B-](F)(F)F)OCO2 was read as Peg3 prom inh-1 inactive, TWEAK Fn14 block inactive, KKLEB cytotox inactive, TROY NFkB inh inactive, CF NFkB inh inactive and HIF-2a inh inactive.
For NC(=O)c1nsc(C(=O)N(Cc2ccco2)C(C(=O)NCC2CCCO2)c2ccc(O)cc2)c1N (stereo unspecified) the results were Peg3 prom inh-1 inactive, TWEAK Fn14 block inactive, KKLEB cytotox inactive, TROY NFkB inh inactive, CF NFkB inh inactive and HIF-2a inh inactive.
Screening CCOc1cc(C2c3c(oc4cc(C)c(Cl)cc4c3=O)C(=O)N2Cc2ccco2)ccc1O (stereo unspecified) returned Peg3 prom inh-1 67, TWEAK Fn14 block inactive, KKLEB cytotox inactive, TROY NFkB inh inactive, CF NFkB inh inactive, HIF-2a inh inactive and Peg3 prom inh-2 inactive.
Cc1ccc(S(=O)(=O)N(C)C)cc1NC(=O)c1cncc(Br)c1 was read as Peg3 prom inh-1 55, TWEAK Fn14 block inactive, KKLEB cytotox inactive, TROY NFkB inh inactive, CF NFkB inh inactive, HIF-2a inh inactive and Peg3 prom inh-2 69.
Screening COc1cccc(-c2csc(N3CCN(C(=O)Nc4ccccc4Cl)CC3)n2)c1 returned Peg3 prom inh-1 inactive, TWEAK Fn14 block inactive, KKLEB cytotox inactive, TROY NFkB inh inactive, CF NFkB inh inactive and HIF-2a inh inactive.
Screening CC1(C(=O)NS(=O)(=O)c2ccccc2Cl)CCN1C(=O)C1(c2ccc(Cl)cc2)CCC1 (stereo unspecified) returned Peg3 prom inh-1 inactive, TWEAK Fn14 block inactive, KKLEB cytotox inactive, TROY NFkB inh inactive, CF NFkB inh inactive and HIF-2a inh inactive.
Screening Nc1ncn([C@@H]2O[C@H](CO)[C@@H](O)[C@H]2O)c(=O)n1 returned Peg3 prom inh-1 72.0, TWEAK Fn14 block 72.5, KKLEB cytotox inactive, TROY NFkB inh inactive, CF NFkB inh inactive, HIF-2a inh inactive and Peg3 prom inh-2 49.6.
For COc1ccc(C(O)(CCC(C)C)C(CN2CCOCC2)c2ccccc2)cc1 (stereo unspecified) the results were Peg3 prom inh-1 59, TWEAK Fn14 block inactive, KKLEB cytotox inactive, TROY NFkB inh inactive, CF NFkB inh inactive, HIF-2a inh inactive and Peg3 prom inh-2 47.
For COC(=O)c1c(N)sc(C(=O)NCCc2ccccc2)c1C the results were Peg3 prom inh-1 78, TWEAK Fn14 block 99, KKLEB cytotox inactive, TROY NFkB inh 76, CF NFkB inh inactive, HIF-2a inh 66 and Peg3 prom inh-2 65.
Screening O=C(N/N=C/c1sc(N2CCOCC2)nc1-c1ccccc1)c1cccc(S(=O)(=O)N2CCOCC2)c1 returned Peg3 prom inh-1 68, TWEAK Fn14 block inactive, KKLEB cytotox inactive, TROY NFkB inh inactive, CF NFkB inh inactive, HIF-2a inh inactive and Peg3 prom inh-2 68.
`CCCOc1ccc(F)cc1-c1cc(C(=O)Nc2ccc(OC)nc2)[nH]n1` gave Peg3 prom inh-1 inactive, TWEAK Fn14 block inactive, KKLEB cytotox inactive, TROY NFkB inh inactive, CF NFkB inh inactive and HIF-2a inh inactive.
For COC(=O)c1ccc(OCC2c3cc(OC)c(OC)cc3CCN2C(=O)c2ccco2)cc1 (stereo unspecified) the results were Peg3 prom inh-1 60, TWEAK Fn14 block inactive, KKLEB cytotox inactive, TROY NFkB inh inactive, CF NFkB inh inactive, HIF-2a inh inactive and Peg3 prom inh-2 45.
`CN(C)c1ccc(C2(c3ccc(N(C)C)cc3)OC(=O)c3cc(N)ccc32)cc1` gave Peg3 prom inh-1 inactive, TWEAK Fn14 block inactive, KKLEB cytotox inactive, TROY NFkB inh inactive, CF NFkB inh inactive and HIF-2a inh inactive.
